Assay results reported in PubChem BioAssay (Tox21).
Values joined by “and” are separate entries in the source; they are usually repeats but may differ in a detail not shown here. Identical values can stand only once. Inconclusive results are not listed. Where a call stands in place of a potency, no number is given. Active and inactive are the calls of the source. Unless noted, the call rests on the fitted dose curve; in most records, active means well fitted curve in the direction sought with a large enough effect in the repeat runs; inconclusive means weak or mixed curves; inactive means no such curve, though single readings can be large; an effect the other way counts as inactive or inconclusive.

Tests used:
[1] = qHTS assay to identify small molecule antagonists of the estrogen receptor beta (ER-beta) signaling pathway - cell viability counter screen (AID 1259382); settings: ER-beta-UAS-bla HEK293T viability, CellTiter-Glo luminescence, 16 h; series mostly up to 92.4 µM;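 further: HEK293T cells carrying ER-beta-UAS-bla reporter stimulated with estradiol; nearly all actives have a fitted effect of over 55% in size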
In short: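 Cytotoxicity counter screen multiplexed with the beta-lactamase antagonist assay: GripTite HEK293T ER-beta-bla cells were treated 16 hr with test chemicals in the presence of 1nM 17-beta-estradiol, and viability was measured by CellTiter-Glo.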

[2] = qHTS assay to identify small molecule agonists or antagonists of the thyroid stimulating hormone receptor (TSHR) signaling pathway - wild type cell line counter screen (AID 1259384; calls by dose curve); settings: HEK293 wild type, cAMP HTRF counter-screen, stronger effect = higher value; series mostly up to 92.4 µM
In short: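 Counter screen in untransfected Hek293: compounds (15-point titration, triplicate) plus phosphodiesterase inhibitor Ro20-1724 added after 18 h plating; 30 min RT. Intracellular cAMP via competitive d2/cryptate immunoassay, 1 h incubation.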

[3] = biological target: Thyrotropin receptor (Homo sapiens) (UniProt P16473); assay: qHTS assay to identify small molecule antagonists of the thyroid stimulating hormone receptor (TSHR) signaling pathway (AID 1259385; calls by dose curve; further: nearly all actives have a fitted effect of over 20% in size; further: potency means the concentration at half of the fitted maximal effect); settings: TSHR-HEK293 cAMP HTRF, TSH-stimulated antagonist mode; series mostly up to 92.4 µM
Chain of Thyrotropin receptor (Homo sapiens) (P16473 whole entry, looked up): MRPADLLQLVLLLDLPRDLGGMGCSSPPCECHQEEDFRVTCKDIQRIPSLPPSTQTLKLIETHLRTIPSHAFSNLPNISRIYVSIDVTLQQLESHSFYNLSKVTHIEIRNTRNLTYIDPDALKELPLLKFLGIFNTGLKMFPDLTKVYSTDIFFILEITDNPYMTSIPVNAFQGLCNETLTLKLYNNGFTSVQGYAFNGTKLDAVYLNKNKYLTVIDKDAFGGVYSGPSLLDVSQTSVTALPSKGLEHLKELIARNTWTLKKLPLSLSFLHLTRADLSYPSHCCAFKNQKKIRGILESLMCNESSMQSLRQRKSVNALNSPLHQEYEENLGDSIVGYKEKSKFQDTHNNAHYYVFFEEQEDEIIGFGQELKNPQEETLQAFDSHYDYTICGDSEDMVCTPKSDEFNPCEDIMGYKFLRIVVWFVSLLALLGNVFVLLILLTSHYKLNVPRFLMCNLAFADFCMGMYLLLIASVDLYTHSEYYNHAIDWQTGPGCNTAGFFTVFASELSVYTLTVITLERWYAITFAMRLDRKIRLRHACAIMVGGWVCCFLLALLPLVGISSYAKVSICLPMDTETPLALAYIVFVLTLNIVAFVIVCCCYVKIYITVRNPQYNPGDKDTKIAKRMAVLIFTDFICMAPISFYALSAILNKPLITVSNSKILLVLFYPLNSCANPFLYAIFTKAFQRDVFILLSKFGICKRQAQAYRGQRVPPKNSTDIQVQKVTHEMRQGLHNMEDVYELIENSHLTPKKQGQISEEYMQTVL
In short: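 Antagonist mode: compound-treated TSHR-expressing HEK293 cells were stimulated with 1.5 ng/mL TSH (final) in presence of Ro20-1724 for 30 min at RT. HTRF cAMP detection after 1 h; each compound tested at 15 concentrations, triplicate.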

[4] = qHTS assay to identify small molecule agonists of the estrogen receptor alpha (ER-alpha) signaling pathway in the presence of an antagonist - cell viability counter screen (AID 1259386); settings: VM7Luc4E2 viability, CellTiter-Fluor fluorescence, 22 h; series mostly up to 92.4 µM;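 further: cells exposed to compounds for 22 h at 37 °C before the viability read; nearly all actives have a fitted effect of over 30% in size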
In short: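 Cytotoxicity was measured in parallel with the ERE-luciferase agonist screen, in the same wells. The cells were VM7Luc4E2, which endogenously express ER-alpha, and treatment was with compounds plus 10.0nM ICI-182,780 for 22hr.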

[5] = biological target: Progesterone receptor (Homo sapiens) (UniProt P06401); assay: qHTS assay to identify small molecule antagonists of the progesterone receptor (PR) signaling pathway (AID 1346795; active means well fitted inhibition curve with a large enough effect in the signal ratio in the repeat runs, not every such curve was filed as active; the % refers to the signal ratio; further: potency means the concentration at half of the fitted maximal effect); settings: PR-UAS-bla HEK293T, beta-lactamase FRET ratio, 16 h; series mostly up to 92.4 µM
Chain of Progesterone receptor (Homo sapiens) (P06401 whole entry, looked up): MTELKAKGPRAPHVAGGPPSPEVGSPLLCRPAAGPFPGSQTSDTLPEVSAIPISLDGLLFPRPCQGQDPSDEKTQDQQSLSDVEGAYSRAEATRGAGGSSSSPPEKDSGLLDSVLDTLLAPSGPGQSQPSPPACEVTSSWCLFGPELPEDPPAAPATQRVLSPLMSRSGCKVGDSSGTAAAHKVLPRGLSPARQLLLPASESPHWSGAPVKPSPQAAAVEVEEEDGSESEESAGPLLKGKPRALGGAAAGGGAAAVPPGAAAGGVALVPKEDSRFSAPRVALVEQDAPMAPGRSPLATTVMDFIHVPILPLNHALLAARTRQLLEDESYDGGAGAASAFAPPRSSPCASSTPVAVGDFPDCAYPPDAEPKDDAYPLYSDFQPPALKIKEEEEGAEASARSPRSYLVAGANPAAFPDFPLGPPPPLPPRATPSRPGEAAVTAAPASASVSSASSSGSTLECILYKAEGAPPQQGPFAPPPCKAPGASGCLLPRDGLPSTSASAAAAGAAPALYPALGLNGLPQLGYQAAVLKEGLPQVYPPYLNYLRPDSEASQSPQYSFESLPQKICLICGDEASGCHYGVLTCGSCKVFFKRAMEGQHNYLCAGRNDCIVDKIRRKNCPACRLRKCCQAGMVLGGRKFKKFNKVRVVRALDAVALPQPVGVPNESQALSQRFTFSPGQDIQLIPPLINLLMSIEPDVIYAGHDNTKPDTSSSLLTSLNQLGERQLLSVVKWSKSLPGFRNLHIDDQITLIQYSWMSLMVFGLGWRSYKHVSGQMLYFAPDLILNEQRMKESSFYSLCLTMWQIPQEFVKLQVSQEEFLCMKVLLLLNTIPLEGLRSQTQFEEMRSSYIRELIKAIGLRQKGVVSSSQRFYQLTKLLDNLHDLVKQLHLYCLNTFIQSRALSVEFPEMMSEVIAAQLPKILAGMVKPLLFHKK
In short: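 After 6 hr plating at 37C in 2% stripped-serum medium, PR-UAS-bla HEK293T cells got compounds, then 1 nM R5020. Sixteen hours later, LiveBLAzer substrate was applied for 2 hr at room temperature and fluorescence was recorded.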

[6] = qHTS assay to identify small molecule antagonists of the progesterone receptor (PR) signaling pathway - cell viability counter screen (AID 1346798); settings: PR-UAS-bla HEK293T viability, CellTiter-Glo luminescence, 16 h; series mostly up to 92.4 µM; further: nearly all actives have a fitted effect of over 50% in size
In short: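 Viability was determined by ATP-based luminescence (CellTiter-Glo) in PR-UAS-bla HEK293T cells cultured in 2% charcoal-stripped serum and incubated 16 hr with compounds under R5020 stimulation.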

[7] = qHTS assay to identify small molecule antagonists of the TGF-beta/Smad signaling pathway - cell viability counter screen (AID 1346824); settings: SBE-bla HEK293T viability, CellTiter-Glo luminescence; series mostly up to 76.8 µM; further: nearly all actives have a fitted effect of over 50% in size
In short: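 Cytotoxicity counter-screen run in the same wells as the beta-lactamase Smad reporter read: CellTiter-Glo luminescence after 30 min at room temperature. HEK 293T SBE-bla cells had 5 hr compound exposure at 37 C with TGF-beta1 (0.25 ng/mL stock).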

[8] = qHTS assay to identify small molecule agonists of the progesterone receptor (PR) signaling pathway - cell viability counter screen (AID 1346799; calls by dose curve; further: nearly all actives have a fitted effect of over 45% in size); settings: PR-UAS-bla HEK293T viability, CellTiter-Glo luminescence, 16 h; series mostly up to 92.4 µM
In short: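 Viability was scored by ATP luminescence (CellTiter-Glo, 30 min, room temperature) in the same wells used for the reporter readout, after 16 hr compound exposure of PR-UAS-bla HEK293T cells.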

[9] = biological target: Progesterone receptor (Homo sapiens) (UniProt P06401); assay: qHTS assay to identify small molecule agonists of the progesterone receptor (PR) signaling pathway (AID 1346784; calls by dose curve; further: nearly all actives have a fitted effect of over 30% in size; further: potency means the concentration at half of the fitted maximal effect); settings: PR-UAS-bla HEK293T, beta-lactamase FRET ratio, 16 h; series mostly up to 92.4 µM
In short: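 The screen uses PR-UAS-bla HEK 293T cells in charcoal-stripped serum (2%). Compounds are applied for 16 hr at 37C after a 6 hr pre-incubation, and reporter activity is detected with a FRET beta-lactamase substrate after 2 hr at room temperature.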

| Compound | Potency [1] | outcome [2] | Potency [3] | Potency [4] | Potency [5] | Potency [6] | Potency [7] | Potency [8] | Potency [9] |
| --- | --- | --- | --- | --- | --- | --- | --- | --- | --- |
| CCCCC(CC)COC(=O)C(C#N)=C(c1ccccc1)c1ccccc1 (stereo unspecified) | inactive | inactive | 61.1 µM (active) | inactive | 8.63 µM (active) | inactive | inactive |  |  |
| C#C[C@]1(O)CC[C@H]2[C@@H]3CCC4=CC(=O)CC[C@@H]4[C@H]3CC[C@@]21C | inactive | inactive | inactive | inactive |  | inactive | inactive | inactive |  |
| C[C@H]1C[C@@H]2[C@H]([C@@H](O)C[C@@]3(C)[C@H]2CC[C@]3(O)C(=O)CO)[C@@]2(C)C=CC(=O)C=C12 | inactive |  |  | inactive |  | inactive | inactive | inactive | 48.6 µM (active) |
| CCCCCCCCCCCCCCCO | inactive | inactive | inactive | inactive | inactive | inactive |  | inactive |  |
| CN(C)CCOCCN(C)C | inactive | inactive | inactive | inactive | inactive | inactive | inactive | inactive |  |
| CC1CCC2CC1C2(C)C (stereo unspecified) | inactive | inactive | inactive | inactive | inactive | inactive | inactive | inactive | inactive |
| CN(C)CCC(c1ccccc1)c1ccccn1 (stereo unspecified) | inactive | inactive | inactive | inactive | inactive | inactive | inactive | inactive |  |
| CCCSc1ccc2nc(NC(=O)OC)[nH]c2c1 | inactive |  |  | inactive | 4.86 µM (active) |  | inactive | inactive | inactive |
| CC(C)(C)[C@@H](O)[C@@H](Cc1ccc(Cl)cc1)n1cncn1 | inactive | inactive | inactive | inactive | 48.2 µM (active) | inactive | inactive | inactive | inactive |
| CCCCOC(=O)COc1ccc(Cl)cc1Cl | inactive | inactive | inactive | inactive | inactive | inactive | inactive | inactive |  |
| O=C(O)c1ccc(C(=O)O)cc1 | inactive | inactive | inactive | inactive | inactive | inactive | inactive | inactive |  |
| O=c1[nH]c(=O)n([C@H]2CCCO2)cc1F | inactive | inactive | inactive | inactive | inactive | inactive | inactive | inactive | inactive |
| C[Si](O[Si](C)(C)C)O[Si](C)(C)C | inactive | inactive | inactive | inactive | inactive | inactive | inactive | inactive |  |
| CCCCCCCCC/C=C/CC1CC(=O)OC1=O (stereo unspecified) | inactive | inactive | inactive | inactive | inactive | inactive | inactive | inactive |  |
| Oc1cccc2ccccc12 | inactive | inactive | inactive | inactive | 28 µM (active) and 43.3 µM (active) | inactive | inactive | inactive |  |
| CCCCCCCCCCCCOCCO | inactive | inactive | inactive | inactive |  |  | inactive | inactive | inactive |
| CCCCC(CC)CO (stereo unspecified) | inactive | inactive | inactive | inactive | inactive | inactive | inactive | inactive |  |
| C[C@H]1C[C@H]2[C@@H]3CCC4=CC(=O)C=C[C@]4(C)[C@@]3(F)[C@@H](O)C[C@]2(C)[C@@]1(O)C(=O)CO | inactive |  |  | inactive |  | inactive | inactive |  | 11.9 µM (active) |
| CCCCCC(N)=O | inactive | inactive | inactive | inactive | inactive | inactive | inactive | inactive |  |
| CC(C)CC(=O)CC(C)C | inactive |  |  | inactive | inactive | inactive | inactive | inactive | inactive |
